For 39 molecules, outcome results are on record in PubChem BioAssay AID651949 (Broad Institute, 2012).

The nature of the assay: viability loss in HEK293T cells – cell-based, CellTiter-Glo luminescence, dry powder, set 6, cytotoxicity control, dose response (AID 651949). The settings on record: CellTiter-Glo ATP luminescence, 48 h; series mostly up to 26 µM. (ATP-based viability assays read luminescence as a measure of living cells.)

Measured potencies and affinities stand elsewhere. The source made the active and inactive calls.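 The calls were made as follows: active = compounds lowering cell ATP signal whose fitted half-maximal concentration is at most twice the top tested dose; inconclusive = flat curve with 30 to 70% signal loss, or poor fit; inactive = the rest.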

In the case of `Clc1ccccc1-c1nnc(SCc2ccccc2)o1`, the molecule was classed as inactive.
Take `N#Cc1cccc(-c2nnc(SCc3ccccc3)o2)c1`: the outcome was inactive.
For the molecule `Clc1ccccc1CSc1nnc(-c2ccccc2)o1`, the outcome was inactive.
Then `Cc1ccccc1-c1nnc(SCc2ccccc2)o1`, with “inactive”; and `c1ccc(CNc2nnc(-c3ccccc3)o2)cc1`, with “inactive”.
Regarding `Cc1ccc(-c2nnc(SCc3ccccn3)o2)cc1`, the molecule was called inactive.
Take `c1ccc(-c2nnc(SCc3ncco3)o2)cc1`: the call was inactive.
Turning to `Fc1ccc(Cn2cc(CSc3nnc(C4CCCC4)o3)nn2)cc1`, the call was inactive.
With `Cc1cccc(CSc2nnc(-c3ccc(Cl)cc3)o2)n1` the entry was “inactive”; with `FC(F)(F)Oc1ccc(-c2nnc(SCc3ccccc3)o2)cc1`, “inactive”.
On to `FC(F)(F)Oc1cccc(-c2nnc(SCc3ccccc3)o2)c1`, for which the call was inactive.
Then `Fc1ccc(CSc2nnc(-c3ccc(Cl)cc3)o2)cc1`, with “inactive”.
For `CC1(O)CN(CCSc2nnc(-c3ccccc3)o2)C1`, the molecule was classed as inactive.
As for `COc1ccc(-c2nnc(SCc3ccccc3)o2)cc1`, the call was inactive.
With `c1ccc(CSc2nnc(-c3cnco3)o2)cc1` the entry was “inactive”.
Take `COCCSc1nnc(-c2ccccc2)o1`: the molecule was classed as inactive.
Regarding `FC1(F)CN(CCSc2nnc(-c3ccccc3)o2)C1`, the result was inactive.
With `Fc1ccc(CSc2nnc(-c3ccccc3)o2)cc1` the entry was “inactive”; with `CS(=O)(=O)c1ccc(-c2nnc(SCc3ccccc3)o2)cc1`, “inactive”.
Consider `O=S(Cc1cn(-c2ccccc2)nn1)c1nnc(-c2ccc(Cl)cc2)o1` (centres undefined), for which the outcome was inactive.
In the case of `Clc1ccc(CSc2nnc(-c3ccccc3)o2)cc1`, the molecule was classed as inactive.
On to `c1ccc(-n2cc(CSc3nnc(C4CCCC4)o3)nn2)cc1`, for which the outcome was inactive.
Then `CN(C)CCSc1nnc(-c2ccccc2)o1`, with “inactive”.
With `c1ccc(CCc2nnc(-c3ccccc3)o2)cc1` the entry was “inactive”; with `FC(F)(F)CNCCSc1nnc(-c2ccccc2)o1`, “inactive”.
With `Cc1nnc(SCc2ccccc2)o1` the entry was “inactive”; with `c1ccc(-c2nnc(SCC3CC3)o2)cc1`, “inactive”.
As for `Clc1cccc(CSc2nnc(-c3ccccc3)o2)c1`, the outcome was inactive.
Then `c1ccc(CSc2nnc(C3CCCCC3)o2)cc1`, with “inactive”.
With `COc1ccccc1-c1nnc(SCc2ccccn2)o1` the entry was “inactive”; with `[O-][n+]1ccccc1CSc1nnc(-c2ccccc2)o1`, “inactive”.
As for `c1ccc(-c2nnc(SCCN3CCN(c4ccccc4)CC3)o2)cc1`, the outcome was inactive.
Take `Fc1ccc(CSc2nnc(-c3ccncc3)o2)cc1`: the outcome was inactive.
Consider `N#Cc1ccc(CSc2nnc(-c3ccccc3)o2)cc1`, for which the outcome was inactive.
Then `c1ccc(CSc2nnc(-c3ccccc3)s2)cc1`, with “inactive”; and `c1ccc(-c2nnc(SC(c3ccccc3)c3ccccc3)o2)cc1`, with “inactive”; and `CS(=O)(=O)c1ccccc1CSc1nnc(-c2ccccc2)o1`, with “inactive”.
Then `FC(F)(F)Oc1ccccc1CSc1nnc(-c2ccccc2)o1`, with “inactive”; and `Brc1cccc(-c2nnc(SCc3ccccn3)o2)c1`, with “inactive”.
